This is an account of results in PubChem BioAssay AID1481 (The Scripps Research Institute Molecular Screening Center, 2009).

SMILES strings stand for the structures. Out of some 220,000 compounds screened, about 920 (0.42%) were called active. No stated cut-off is given here; in the data, active means inhibition above about 15%; inactive means the rest. This excerpt belongs to a sample that is enriched for actives.

For this test, the target named is Transitional endoplasmic reticulum ATPase (Homo sapiens) (UniProt P55072). The test is described as follows: p97 ATP hydrolysis blockers – biochemical, primary screen (AID 1481).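 Further: 0% = DMSO vehicle and 100% = wells lacking enzyme.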 To be noted: recombinant p97 ATPase, Kinase-Glo ATP luminescence, 3 h; at 8 µM; hits give high values.
Sequence of Transitional endoplasmic reticulum ATPase (Homo sapiens) (P55072 whole entry, looked up): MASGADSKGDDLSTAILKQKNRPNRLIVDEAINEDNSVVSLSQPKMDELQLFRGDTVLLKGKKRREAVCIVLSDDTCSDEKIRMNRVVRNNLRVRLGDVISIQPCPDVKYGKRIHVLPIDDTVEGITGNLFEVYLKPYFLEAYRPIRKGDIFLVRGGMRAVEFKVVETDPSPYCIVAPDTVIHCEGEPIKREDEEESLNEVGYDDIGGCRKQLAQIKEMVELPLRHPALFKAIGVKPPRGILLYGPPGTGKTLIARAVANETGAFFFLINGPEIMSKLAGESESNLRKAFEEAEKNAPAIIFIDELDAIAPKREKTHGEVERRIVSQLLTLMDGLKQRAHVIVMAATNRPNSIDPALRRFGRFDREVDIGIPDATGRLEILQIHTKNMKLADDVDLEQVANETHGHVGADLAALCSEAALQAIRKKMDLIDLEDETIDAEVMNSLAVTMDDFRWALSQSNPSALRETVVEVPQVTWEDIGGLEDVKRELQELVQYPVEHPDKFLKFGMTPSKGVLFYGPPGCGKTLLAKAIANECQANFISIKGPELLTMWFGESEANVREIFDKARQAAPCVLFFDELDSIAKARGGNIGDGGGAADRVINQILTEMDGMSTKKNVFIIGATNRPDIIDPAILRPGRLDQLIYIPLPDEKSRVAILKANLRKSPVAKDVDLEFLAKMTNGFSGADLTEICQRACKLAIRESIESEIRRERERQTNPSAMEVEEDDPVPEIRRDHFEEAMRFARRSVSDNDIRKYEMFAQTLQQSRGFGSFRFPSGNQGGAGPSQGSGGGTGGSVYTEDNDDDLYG
Consider `CCOC(=O)c1ccccc1C(=O)N1CCOCCOCCOCC1`, for which the inhibition is -4.13% (inactive).
In the case of `O=C(N/N=C/c1sc(N2CCCCC2)nc1-c1cccs1)c1cccnc1`, the inhibition is -2.01% (inactive).
Turning to `Cc1cc(C)c2c(n1)nn1c(N3CCN(c4cccc(Cl)c4)CC3)cc(C)nc21`, the inhibition is -0.34% (inactive).
The value for `O=C(NCCc1ccccn1)c1cccnc1Oc1ccc(Cl)cc1` was -3.2% (inactive).
The value for `COc1cc(C(=O)Nn2c(O)c(C3=c4ccccc4=NC3=O)sc2=S)ccc1O` was 4.86% (inactive); that for `N#CC1=C(N)Oc2[nH]c(=S)[nH]c(=O)c2C12C(=O)Nc1ccccc12` (stereo unspecified) was 20.7% (active); that for `Cc1cc(C)c2c(n1)nn1c(N3CCOCC3)cc(C)nc21` was 5.86% (inactive).
For `N=C1C(c2nc3ccccc3s2)=C(O)CN1NC(=O)c1ccc([N+](=O)[O-])cc1` the value was 28.3% (active).
On to `O=C(c1cccc(S(=O)(=O)N2CCOCC2)c1)N1CCOCC1`, for which the inhibition was 0.28% (inactive).
Consider `CC(NC(=S)Nc1ccc(S(N)(=O)=O)cc1)c1ccc2c(c1)OCO2` (stereo unspecified), for which the inhibition was 0.42% (inactive).
The value for `O=C(NCCCO)/C(=C\C=C\c1ccccc1)NC(=O)c1ccccc1Cl` was 6.57% (inactive); that for `O=C(CCc1ccccc1)Nc1nn[nH]n1` was -3.71% (inactive).
For `CCOC(=O)N1CCC(c2cc(=O)n(-c3ccccc3)[nH]2)CC1` the value was 23% (active); for `Cc1nnc2n1N=C(c1ccc3c(c1)NC(=O)CO3)CS2`, 4.3% (inactive).
Regarding `CCOC(=O)CN1CCC(c2ccccc2)CC1`, the inhibition is -3.38% (inactive).
The value for `Nn1c(SCC(=O)Nc2nccs2)nncc1=O` was 3.78% (inactive); that for `CC(C(=O)O)n1cnc2sc3c(c2c1=O)CCCC3` (stereo unspecified) was 19.5% (active); that for `C#CCOCCOCCOCCNc1nc(N2CCN(C(=O)[C@H](Cc3ccc(O)cc3)n3cc(C(N)CC(C)C)nn3)CC2)nc(N2CCN(C(=O)[C@H](CCC(=O)O)n3cc(C(N)[C@H](C)CC)nn3)CC2)n1` (stereo partly specified) was -3.1% (inactive).
`O=C(NC(=O)N1CCOCC1)c1ccccc1`: the inhibition was 5.31% (inactive).
Turning to `CCOC(=O)N1CCC(NC(=O)COc2cc(=O)n(C)c3ccccc23)CC1`, the inhibition was -0.15% (inactive).
For `CCOC(=O)c1cc2c(nc1NC(=S)Nc1ccccc1)CC(C)(CC)OC2` (stereo unspecified) the value was -6.73% (inactive).
The value for `NC(=O)c1ccc(NC(=O)COC(=O)c2c3c(nc4ccccc24)/C(=C\c2ccc4c(c2)OCO4)CCC3)cc1` was 21.3% (active); that for `O=C(/C=C/c1ccc(N2CCOCC2)cc1)c1ccccc1` was 3.1% (inactive).
The value for `Fc1ccccc1/C=C1\CCCC2=C1Nc1ncnn1C2c1ccccc1F` (stereo unspecified) was 3.82% (inactive); that for `COc1ccccc1C(=O)Nc1nc2nc(-c3ccccc3)cc(=O)n2[nH]1` was 14.8% (active); that for `COc1ccc(C(C(=O)NC2CCCCC2)N(C(=O)CCl)c2ccccc2Cl)cc1` (stereo unspecified) was -0.41% (inactive).
Regarding `O=C(COc1ccc(/C=N/NS(=O)(=O)c2ccccc2)cc1)NCCc1ccccc1`, the inhibition was 0.13% (inactive).
For `COc1ccccc1-n1c(-c2cc(-c3ccco3)[nH]n2)n[nH]c1=S` the value was 6.44% (inactive).
For `CCC(C)CN1CCC(CO)(Cc2ccccc2Cl)CC1` (stereo unspecified) the value was -5.42% (inactive); for `COc1ccc(C(C(=O)NC2CCCCC2)N(C(=O)Cc2c[nH]c3ccccc23)c2ccccc2)cc1OC` (stereo unspecified), 14.6% (active); for `Cc1cc(C(C)(C)C)cc(C)c1N`, 7.52% (inactive).
For the compound `COc1cc(/C=C2/C(=O)NN(c3ccc(F)cc3)C2=O)cc([N+](=O)[O-])c1O`, the inhibition is 6.04% (inactive).
The value for `COc1ccc(N2CCC(CNC(=S)Nc3c(C)cccc3C)C2)cc1` (stereo unspecified) was 1.49% (inactive).
For `O=C(CN1CCN(c2ccc(O)cc2)CC1)Nc1cc(S(=O)(=O)N2CCOCC2)ccc1Cl` the value was 6.43% (inactive); for `COc1ccc(-c2cc(-c3ccc(N)cc3)nc(N)c2C#N)cc1OC`, 18.6% (active); for `CC1(C)CC(N2CCN(C(c3ccccc3)c3ccccc3)CC2)=CC(=[N+]2CCCCC2)C1`, -4.13% (inactive).
For `CN(C)c1ccc(/C=C/C(=O)c2ccc(O)cc2)cc1[N+](=O)[O-]` the value was 0.06% (inactive).
`CN1C(=O)/C(=C\c2cc(Br)cs2)c2ccccc21`: the inhibition is 7.61% (inactive).
`Nc1nc(SCC(=O)NN(c2ccccc2)c2ccccc2)n[nH]1`: the inhibition was -5.25% (inactive).
For `Cc1cc(C)cc(NC(=O)N(C)Cc2ccccc2)c1`, the inhibition was -0.6% (inactive).
Regarding `CCOc1nc(OCC)nc(-n2cc(-c3ccccc3)nn2)n1`, the inhibition is 24.2% (active).
The value for `Cc1cc(C)c2cc(CN(Cc3cccs3)Cc3nnnn3CC3CCCO3)c(=O)[nH]c2c1` (stereo unspecified) was -6.18% (inactive); that for `COCC(C)OC(=O)c1c(N)n(CCCN2CCOCC2)c2nc3ccccc3nc12` (stereo unspecified) was 4.25% (inactive).
For `Brc1ccc(-c2csc(N/N=C/c3cccnc3)n2)cc1` the value was 0.38% (inactive).
The value for `Oc1c(C=Nc2cccc3nsnc23)ccc2ccccc12` was 40.4% (active); that for `COc1cc(C(F)(F)F)c(C(=O)N(C)c2ccc(Cl)cc2)cn1` was -1.66% (inactive); that for `COc1ccnc(Oc2ccccc2)c1-c1ncn[nH]1` was 2.16% (inactive).
Consider `O=C(CN1CCCCC1)Nc1ccccc1Cl`, for which the inhibition was -2.65% (inactive).
As for `C#CCN1C(=O)C(O)(CC(=O)c2cc(OC)ccc2OC)c2ccccc21` (stereo unspecified), the inhibition was 4.75% (inactive).
The value for `CCOc1cc(-c2cc(-c3ccc(OC)cc3)nc(N)c2C#N)ccc1O` was 2.46% (inactive); that for `NC(N)=N/N=C/c1ccc(OCc2ccc(Cl)cc2Cl)cc1` was 17.6% (active); that for `Cn1c(=NC(=O)c2ccc3c(c2)OCCO3)sc2cc(S(C)(=O)=O)ccc21` was -0.6% (inactive).
The value for `Cc1ccccc1Nc1c(-c2ccccc2)nc2ncccn12` was 4.55% (inactive); that for `Cc1nc(-c2ccccc2)sc1-c1nnc(C2CC2)o1` was -11.7% (inactive).
The value for `Cc1no[n+]([O-])c1COc1ccccc1/C=C1\NC(=S)NC1=O` was 36% (active); that for `C=CCOc1c(Br)cc(/C=N\n2nnnc2N)cc1OC` was -2.19% (inactive); that for `CCOc1ccc(C(c2c(C)[nH][nH]c2=O)c2c(C)[nH][nH]c2=O)cc1OCC` was -3.3% (inactive).
As to `Nc1ccc2nc3c(=O)[nH]c(=S)[nH]c3nc2c1`, the inhibition is 39.2% (active).
As for `O=C1N(c2ccc(Cl)cc2)C(c2ccc(Cl)cc2)N2CCCN12` (stereo unspecified), the inhibition was 4.79% (inactive).
For `CC(=O)NC1C(OCc2ccccc2)OC(COC(C)=O)C(OC(C)=O)C1OC(C)=O` (stereo unspecified) the value was 1.05% (inactive).
For `COCC(C)NCc1cc(Br)ccc1OC` (stereo unspecified) the value was 0.25% (inactive); for `COC(=O)c1scc(C)c1NC(=O)CSc1ccc(Cl)cc1`, -1.74% (inactive); for `C=CCn1c(N)c(C(=O)OCC(C)C)c2nc3ccccc3nc21`, 21.5% (active).
Take `COc1ccc(C(=O)O/N=C(\N)Cc2ccc(Cl)cc2Cl)cc1OC`: the inhibition is -0.33% (inactive).
Consider `CCOc1cc(/C=N/O)cc(Br)c1OC`, for which the inhibition was 7.25% (inactive).
The value for `C/C(CC(=O)Nc1ccc(Cl)cc1)=N\NC(=O)C(=O)NCCO` was 2.21% (inactive); that for `Cc1[nH][nH]c(=O)c1C(c1ccc2c(c1)OCO2)c1c(C)[nH][nH]c1=O` was -1.45% (inactive).
The value for `CN1CCN(c2ccc(S(=O)(=O)N3CCOCC3)cc2NC(=O)CCc2ccccc2)CC1` was 4% (inactive); that for `Cc1c(NC(=O)CN2C(=O)C(=O)N(Cc3ccccc3)C2=O)c(=O)n(-c2ccccc2)n1C` was 1.04% (inactive); that for `CCOc1c(Br)cc(/C=C2\C(=O)N(CCC#N)N=C2C)cc1OC` was 26.9% (active).
As to `Fc1ccc(CNCc2ccc(Br)cc2)cc1`, the inhibition was 9.11% (inactive).
The value for `COCCNc1nc2nonc2nc1N(C)Cc1ccc(C)cc1` was -0.9% (inactive).
The value for `Cn1c(=O)c2c(-c3cccc(Br)c3)c(C#N)c(N)nc2n(C)c1=O` was 0.09% (inactive); that for `N#CC1=C(N)Oc2n[nH]c(CSc3ccccc3)c2C12C(=O)Nc1ccccc12` (stereo unspecified) was 7.12% (inactive).
The value for `Cn1cccc1/C=N/NC(=O)CNc1cccc2ccccc12` was 3.45% (inactive).
`Cc1nc2cccnc2nc1C`: the inhibition is 5.4% (inactive).
On to `CCC1CCCCN1S(=O)(=O)Cc1ccccc1Cl` (stereo unspecified), for which the inhibition is 2.1% (inactive).
For `Cc1nn(Cc2ccccc2)c2c1C(c1ccccc1)C(C#N)=C(N)O2` (stereo unspecified) the value was 10.6% (inactive); for `O=C(CSc1nc2ccc([N+](=O)[O-])cc2[nH]1)c1ccc(Cl)cc1`, 2.81% (inactive); for `Oc1ccc(N=Cc2c(O)ccc3ccccc23)cc1`, 9.71% (inactive).
As for `Cc1cc(C)c(NC(=O)CN2C(=O)NC(Cc3ccccc3)C2=O)c(C)c1` (stereo unspecified), the inhibition is -0.65% (inactive).
Take `CC(C)(C)c1cnnn1-c1ccc([N+](=O)[O-])cc1`: the inhibition was 4.98% (inactive).
Regarding `CCc1ccccc1NC(=O)CN(c1ccc(OC)cc1OC)S(=O)(=O)c1ccccc1[N+](=O)[O-]`, the inhibition is 0.37% (inactive).
For `Nc1ccccc1Sc1ccc(C(F)(F)F)cc1[N+](=O)[O-]` the value was -3.21% (inactive).
For `COc1ccc(NC(=S)Nc2ccccc2Cl)cn1`, the inhibition is 2.95% (inactive).
For `COc1cccc(NC(=S)C(C#N)=C2N(C)c3ccccc3N2C)c1` the value was 4.23% (inactive); for `O=C(Nc1nnc(Cc2ccccc2)s1)c1cnccn1`, 1.61% (inactive); for `O=[N+]([O-])c1cc(Cl)cc(/C=N/NC(=S)Nc2cc(S(=O)(=O)N3CCOCC3)ccc2Cl)c1O`, 14.6% (active).
Regarding `COc1ccc2c(c1)C(=C(C#N)C#N)C(=O)N2CCc1ccccc1`, the inhibition is 20.6% (active).
For `CN1CCN(/N=C2/C(=O)Nc3ccc([N+](=O)[O-])cc32)CC1` the value was -0.51% (inactive).
The value for `Cc1nn(-c2ccccc2)c2c1C(c1ccc(F)cc1)C(C#N)=C(N)O2` (stereo unspecified) was -4.19% (inactive); that for `C/C=N/N(c1ccccc1)c1ccccc1` was 0.39% (inactive); that for `Cc1ccc(C(=O)N/C(=C/c2cccs2)C(=O)N2CCCCC2)cc1` was 1.51% (inactive).
For `CCSc1nc(-c2ccc(OC)cc2)cc(-c2ccc(OC)cc2)c1C#N` the value was 0.73% (inactive); for `CN(C)[C@@H]1C(=O)C(C(N)=O)=C(O)[C@@]2(O)C(=O)C3=C(O)c4c(O)ccc(Cl)c4[C@@H](O)[C@H]3C[C@@H]12`, 23.4% (active).
`Cc1cc(Nc2ccc(N3CCOCC3)cc2)c2cccc(C)c2n1`: the inhibition was 4.03% (inactive).

As a reminder, the inhibition is the change of the read-out against control, counted positive when it falls.
